Screens deposited in PubChem BioAssay by The Scripps Research Institute Molecular Screening Center.
Only some compounds are listed: those with a hit (about 1.8% of all), similar ones and a draw of the others.
LYPLA2 counter – LYPLA2 inhibitors, primary screen, counter-screen for PME1 inhibitor project, biochemical, fluorescence polarization, FP-Rh probe ABPP | Acyl-protein thioesterase 2 (Homo sapiens), O95372 | inhibition, % at 5.9 µM | 320,000 tested, 0.38% active | recombinant LYPLA2;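 active = inhibition above the screen-wide mean plus 3 SD, limit set per campaign, cut at about 26% in these data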
Target sequence (O95372 whole entry, looked up): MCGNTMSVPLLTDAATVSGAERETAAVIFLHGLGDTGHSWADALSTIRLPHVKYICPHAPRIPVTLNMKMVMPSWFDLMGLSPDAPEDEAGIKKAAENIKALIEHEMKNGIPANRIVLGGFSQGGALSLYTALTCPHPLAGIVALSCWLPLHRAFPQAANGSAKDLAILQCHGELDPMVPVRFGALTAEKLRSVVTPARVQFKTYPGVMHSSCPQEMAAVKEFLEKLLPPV
GSTO1 counter – inhibitors of recombinant GSTO1, primary screen, counter-screen for RBBP9 inhibitor project, biochemical, fluorescence polarization; Glutathione S-transferase omega-1 (Homo sapiens), P78417; activity-based probe fluorescence polarization; inhibition, % at 5.96 µM; 300,000 tested, 1.1% active; AID 1974, 2009;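 active = inhibition above the campaign mean inhibition plus 3 SD, cut at about 35% in these data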
Target sequence (P78417 whole entry, looked up): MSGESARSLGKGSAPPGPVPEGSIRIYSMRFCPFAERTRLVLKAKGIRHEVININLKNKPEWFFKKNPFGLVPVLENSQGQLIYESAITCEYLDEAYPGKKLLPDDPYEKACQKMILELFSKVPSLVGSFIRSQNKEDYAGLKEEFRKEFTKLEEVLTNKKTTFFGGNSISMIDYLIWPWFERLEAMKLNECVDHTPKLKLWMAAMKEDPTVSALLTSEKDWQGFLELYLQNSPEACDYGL
PAD4 FP inh – human PAD4 inhibitors, primary screen, biochemical, fluorescence polarization, 1536-well format | inhibition, % at 6.36 µM | recombinant PAD4, RCA probe fluorescence polarization | 330,000 tested, 0.41% active;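 active = percent inhibition above a cutoff equal to the mean of all tested compounds plus 3 SD, cut at about 15% in these data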
Fam108B inh – mouse Fam108B serine hydrolase inhibitors, primary screen, counter-screen for RBBP9 inhibitor project, biochemical, fluorescence polarization | recombinant Fam108B, FP-Rh probe fluorescence polarization | inhibition, % at 9.51 µM | 300,000 tested, 0.33% active | AID 1947, 2009;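 active = inhibition above the screen mean inhibition plus 3 SD, computed separately per campaign, cut at about 18% in these data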;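 note: inhibitors lower polarization as less probe binds the enzyme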
LYPLA1 counter – LYPLA1 inhibitors, primary screen, counter-screen for PME1 inhibitor project, biochemical, fluorescence polarization, FP-Rh probe ABPP; 320,000 tested, 0.16% active; recombinant LYPLA1; inhibition, % at 5.9 µM; Acyl-protein thioesterase 1 (Homo sapiens), O75608;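 active = inhibition above the mean of all tested compounds plus 3 SD, set per campaign, cut at about 14% in these data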;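 note: inhibitors block serine hydrolase probe labeling of LYPLA1 so polarization falls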
Target sequence (O75608 whole entry, looked up): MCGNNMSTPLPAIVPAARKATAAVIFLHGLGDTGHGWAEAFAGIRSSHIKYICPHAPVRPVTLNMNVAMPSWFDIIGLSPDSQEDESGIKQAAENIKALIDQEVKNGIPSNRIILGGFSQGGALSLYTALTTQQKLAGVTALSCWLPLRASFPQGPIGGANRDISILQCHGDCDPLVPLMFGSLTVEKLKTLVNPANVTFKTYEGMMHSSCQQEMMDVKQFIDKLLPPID
PME-1 inh – PME-1 inhibitors via competitive probe labeling, primary screen, biochemical, fluorescence polarization, FP-Rh probe, HTS; Protein phosphatase methylesterase 1 (Homo sapiens), Q9Y570; recombinant PME-1; inhibition, % at 5.9 µM; 320,000 tested, 0.53% active; AID 2130, 2009;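 active = inhibition above the campaign mean of all compounds plus 3 SD, cut at about 26% in these data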;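 note: competitive labeling of PME-1 active site by serine hydrolase directed probe; inhibitors block probe labeling so polarization falls and inhibition rises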
LYPLA1 confirm – LYPLA1 inhibitors, retest, confirmation, counter-screen for PME1 inhibitor project, biochemical, fluorescence polarization, FP-Rh probe ABPP. shares compounds with LYPLA1 counter. recombinant LYPLA1. inhibition, % at 5.9 µM. 480 tested, 69% active. AID 2233, 2010;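 active = mean inhibition across replicates above the hit cutoff set in the primary screen, cut at about 15% in these data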;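 note: loss of FP-Rh probe labeling of LYPLA1 seen as lower polarization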
Of the large screens only hits and unclear results are named; the others gave an inactive call (follow-up assays come after a bar, where shown).

O=C(Nc1ccncc1)C1CCN(S(=O)(=O)c2ccc(Cl)cc2)CC1	none
O=C(Nc1ccc(Oc2cccnc2)cc1)C1CCN(Cc2cc(Cl)ccc2O)CC1	LYPLA1 counter 21 | LYPLA1 confirm 18
CCCCc1cc(=O)oc2cc(OCc3cc(OC)c(OC)c(OC)c3)c(Cl)cc12	LYPLA1 counter 16 | LYPLA1 confirm 27
C=CCOc1cccc(C(=O)N2CCC(CCC(=O)NC3CC3)CC2)c1	LYPLA1 counter 23 | LYPLA1 confirm inactive
CC(=O)NC1=C(NC2CCS(=O)(=O)C2)C(=O)c2ccccc2C1=O (stereo unspecified)	none
O=C(Cc1ccccc1)N1CCC(c2nc(-c3ccc(F)cc3)no2)CC1	LYPLA1 counter 17 | LYPLA1 confirm inactive
NC(=O)C1=C[C@H](c2ccc(C(F)(F)F)cc2)C[C@H](OCc2ccc(CO)cc2)O1	LYPLA1 counter 30 | LYPLA1 confirm 34
CCNCC(=O)N1c2ccccc2CCc2ccc(NC(=O)OC(C)C)cc21	none
COc1ccc(N(C)S(=O)(=O)c2cccc(C(=O)NCc3ccc(C)cc3)c2)cc1	none (no result: GSTO1 counter, Fam108B inh)
COc1ccc(/C=N/Nc2nc(C)cc(-c3ccccc3)n2)c(OC)c1	none
CCC(CC)NC(=O)Nc1cccc(C)c1C	none
CC1CCc2c(sc(NC(=O)CN3CCN(C(=O)c4ccco4)CC3)c2C#N)C1 (stereo unspecified)	LYPLA1 counter 42 | LYPLA1 confirm 42
CC(=O)c1sc(NC(=O)C2CCN(C(=O)c3ccc(F)cc3)CC2)nc1-c1ccccc1	LYPLA1 counter 20 | LYPLA1 confirm 29
N#Cc1ccccc1OCCCN1CCC(Cc2ccccc2)CC1	LYPLA1 counter 59 | LYPLA1 confirm 56
COC(=O)c1cccc(NC(=O)c2ccc3c(c2)C(=O)N(Cc2cccnc2)C3=O)c1	LYPLA1 counter 20 | LYPLA1 confirm 19
COc1ccc(NS(=O)(=O)c2ccc(N3CCCCC3)c(N)c2)cc1	none (no result: GSTO1 counter, Fam108B inh)
CC(Sc1nc(N)cc(=O)[nH]1)C(=O)Nc1sc2c(c1C#N)CCCC2 (stereo unspecified)	LYPLA1 counter 30 | LYPLA1 confirm 39
CC[C@]12c3[nH]c4ccccc4c3CCN1C(=O)C(CC(=O)NCCC1=CCCCC1)C[C@@H]2C(=O)N1CCN(C(=O)C2CC2)CC1 (stereo partly specified)	none (no result: LYPLA2 counter, GSTO1 counter, Fam108B inh, LYPLA1 counter, PME-1 inh)
O=C(OCC(=O)c1ccc[nH]1)c1ccc([N+](=O)[O-])cc1	none (no result: GSTO1 counter, Fam108B inh)
CCOC(=O)c1ccc(Oc2c(C)oc3c(CN4CCN(C)CC4)c(O)ccc3c2=O)cc1	LYPLA1 counter 17 | LYPLA1 confirm 17
O=C(O)c1ccc(/C=N/NC(=O)c2ccc(CN3c4cccc5cccc(c45)S3(=O)=O)cc2)cc1	none
CCCCC/C=N/NC(=O)c1[nH]c2ccc([N+](=O)[O-])cc2c1C	LYPLA1 counter 15 | LYPLA1 confirm 40
COc1ccc([C@H]2CC(=O)C=C(c3ccc(C)c([N+](=O)[O-])c3)C2)cc1	LYPLA1 counter 18 (no result: GSTO1 counter, Fam108B inh) | LYPLA1 confirm 17
CCn1c2ccccc2c2nnc(SCc3ccc(C(=O)OC)o3)nc21	LYPLA1 counter 15 | LYPLA1 confirm 22
CCC(C(=O)NC1CCCC1)N(C(=O)c1snc(C(N)=O)c1N)c1ccc(C)cc1C (stereo unspecified)	none
COC(=O)[C@H](C)NC(=O)c1cc2c(cn1)[nH]c1ccccc12	none
CC1(OC(=O)CCc2ccccc2)C(=O)C=C2C=C(c3ccc(C#N)cc3)N(c3ccccc3)C=C2C1=O (stereo unspecified)	none
CCOc1ccc(/C=N/Nc2cc(N3CCOCC3)nc(C)n2)c(O)c1	LYPLA1 counter 30, PME-1 inh 30 | LYPLA1 confirm 33
Cc1ccc(NC(=O)COc2ccc(/C=C3/SC(=Nc4ccccc4)N(Cc4cccnc4)C3=O)cc2)cc1	LYPLA1 counter 68 | LYPLA1 confirm inactive
O=P1(Nn2cnnc2)C=C(c2ccccc2)OC(c2ccccc2)=C1	LYPLA1 counter 17 | LYPLA1 confirm inactive
COc1cc(OC)c(OC)cc1/C=C1\Oc2cc(OCC(=O)N3Cc4ccccc4C[C@H]3C(=O)O)ccc2C1=O	LYPLA1 counter 25 | LYPLA1 confirm 22
CCCC(=O)Nc1ccc(C(=O)NNC(=S)NC(=O)c2cccs2)cc1	none
O=C(O)c1cc(Cl)ccc1-c1ccc(/C=C/c2cc(C(F)(F)F)[nH]c(=O)n2)o1	LYPLA2 counter 31, LYPLA1 counter 18 | LYPLA1 confirm inactive
Cc1cc(/C=C(\C#N)c2nc3ccccc3[nH]2)c(C)n1C	none
O=C(NCC(=O)N1CCN(c2cccc(Cl)c2)CC1)c1ccc(Br)o1	LYPLA1 counter 14 | LYPLA1 confirm 16
COCCCC1CCN(C(=O)CCc2nnc(CCCCc3ccccc3)o2)CC1	LYPLA1 counter 17 | LYPLA1 confirm 17
CN(CC(=O)Nc1ccc(Cl)c(C(F)(F)F)c1)C(=O)c1cn2ccccc2n1	none
COc1ccc(-n2cc(-c3ccccc3)c3c(NN4CCOCC4)ncnc32)cc1	LYPLA1 counter 14 | LYPLA1 confirm 27
O=C1/C(=C/c2cccc([N+](=O)[O-])c2)Oc2cc(O)ccc21	LYPLA1 counter 17 | LYPLA1 confirm 15
Cc1nc(S/C(=C/c2ccc(-c3ccc(Cl)cc3)o2)C(=O)O)n[nH]1	LYPLA1 counter 20 | LYPLA1 confirm 19
CCc1ccc(NC(=O)c2ccc(NC3=NC4CS(=O)(=O)CC4S3)cc2)cc1 (stereo unspecified)	none
Cc1onc(-c2ccccc2)c1C(=O)NCC(=O)Nc1cc(Cl)ccc1Cl	none (no result: LYPLA2 counter, GSTO1 counter, Fam108B inh, LYPLA1 counter, PME-1 inh)
Cn1c(N)c(N2CCCCC2)c(=O)n(CC(=O)Nc2cccc(C#N)c2)c1=O	none (no result: LYPLA2 counter, GSTO1 counter, Fam108B inh, LYPLA1 counter, PME-1 inh)
Cc1cc(C(=O)Nc2cc(S(C)(=O)=O)ccc2Cl)c(C)o1	none (no result: LYPLA2 counter, GSTO1 counter, Fam108B inh, LYPLA1 counter, PME-1 inh)
Cc1ccc(C2(COC(=O)C(C)C)CO2)c(OC(=O)C(C)C)c1 (stereo unspecified)	LYPLA1 counter 29 | LYPLA1 confirm inactive
CN(CC(=O)OCC(=O)NC1CCCC1)S(=O)(=O)c1ccc(Cl)cc1	none (no result: LYPLA2 counter, GSTO1 counter, Fam108B inh, LYPLA1 counter, PME-1 inh)
CC[C@@]12C(=O)N(c3cccc(F)c3)C(=O)N1[C@H](c1ccc(Br)cc1)[C@@H]1C(=O)N(C(C)(C)C)C(=O)[C@@H]12	none
O=[N+]([O-])c1cccc(OCCCN2CCC(Cc3ccccc3)CC2)c1	LYPLA2 counter 32, LYPLA1 counter 16 | LYPLA1 confirm 20
O=C(COc1ccc(Cl)cc1)N1CCN(c2ccc([N+](=O)[O-])c(N3CCCCC3)c2)CC1	LYPLA1 counter 66 | LYPLA1 confirm 79
CC1CCCC(C)N1C(=O)COC(=O)c1ccc(F)c(S(=O)(=O)N2CCOCC2)c1 (stereo unspecified)	none
